Test results published in PMC4336329 (PLoS ONE, 2015).
Out of some 310,000 compounds screened, about 14,000 (4.5%) showed an effect of 50% or more. The effect is printed as a negative number. Shown is part of a subset that was picked to be rich in strong results.

Biological target: human ether-à-go-go-related gene (hERG) potassium channel (human, UniProt Q12809)
Assay: primary screen, population patch clamp on CHO cells stably expressing hERG; higher = less effect of the substance
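Note: peak tail current of the secondary pulse compared with the same well before compound.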

human ether-à-go-go-related gene (hERG) potassium channel, sequence (Q12809 whole entry, looked up): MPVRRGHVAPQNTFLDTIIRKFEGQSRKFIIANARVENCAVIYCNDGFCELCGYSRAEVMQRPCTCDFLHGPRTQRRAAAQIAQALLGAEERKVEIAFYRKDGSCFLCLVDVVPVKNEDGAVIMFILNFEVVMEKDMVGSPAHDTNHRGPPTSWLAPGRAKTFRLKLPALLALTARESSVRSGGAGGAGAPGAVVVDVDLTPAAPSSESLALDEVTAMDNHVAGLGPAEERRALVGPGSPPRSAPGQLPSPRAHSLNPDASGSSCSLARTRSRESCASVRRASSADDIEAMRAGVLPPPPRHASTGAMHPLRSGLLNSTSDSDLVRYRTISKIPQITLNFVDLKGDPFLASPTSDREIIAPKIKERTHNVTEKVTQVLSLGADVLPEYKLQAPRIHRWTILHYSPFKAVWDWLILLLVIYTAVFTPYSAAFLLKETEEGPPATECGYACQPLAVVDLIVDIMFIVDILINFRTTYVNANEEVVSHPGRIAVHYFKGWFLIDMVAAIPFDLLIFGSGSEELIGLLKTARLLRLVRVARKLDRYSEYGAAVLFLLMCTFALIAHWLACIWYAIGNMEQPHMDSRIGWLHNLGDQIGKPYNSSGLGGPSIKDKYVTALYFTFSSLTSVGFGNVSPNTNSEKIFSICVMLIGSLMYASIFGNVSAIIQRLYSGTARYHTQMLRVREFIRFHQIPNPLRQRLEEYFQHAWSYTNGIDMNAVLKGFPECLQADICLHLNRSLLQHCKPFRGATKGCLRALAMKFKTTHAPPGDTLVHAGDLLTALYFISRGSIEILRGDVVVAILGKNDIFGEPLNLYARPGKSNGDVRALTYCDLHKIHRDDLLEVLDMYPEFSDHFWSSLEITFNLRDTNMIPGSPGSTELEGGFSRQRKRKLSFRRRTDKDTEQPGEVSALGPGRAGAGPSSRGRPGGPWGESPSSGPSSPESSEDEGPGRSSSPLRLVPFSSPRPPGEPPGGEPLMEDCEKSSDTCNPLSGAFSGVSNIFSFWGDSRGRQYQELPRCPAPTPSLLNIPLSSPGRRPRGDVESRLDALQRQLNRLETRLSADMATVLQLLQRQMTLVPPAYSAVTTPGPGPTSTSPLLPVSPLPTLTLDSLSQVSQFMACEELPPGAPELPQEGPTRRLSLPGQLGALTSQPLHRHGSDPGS

First: CC(=O)n1cc(CO)c2ccccc21
Second: COc1ccccc1C(=O)CSc1nccn1C
The “hERG current change (%, negative = inhibition) at 10uM” value of the first is higher: 9.03% for the first, -11.1% for the second.

Compared with `O=S(=O)(Nc1nc2ccccc2nc1Nc1ccc2c(c1)OCO2)c1ccc(F)cc1`, `CC1=CC(c2ccc(Cl)cc2)n2nc(NS(=O)(=O)c3ccc(C)cc3)nc2N1` (stereo not drawn) is lower in “hERG current change (%, negative = inhibition) at 10uM” value: 24.5% for the first, -19.7% for the second.

Compared with `Cc1cccc(C)c1NC(=O)CSc1ccc([N+](=O)[O-])cn1`, `Cc1ccc(SCC(=O)Nc2ccc(F)cc2[N+](=O)[O-])cc1C` is higher in “hERG current change (%, negative = inhibition) at 10uM” value: -12.3% for the first, 11.7% for the second.

Compared with `COc1ccc(NC(=S)NCc2cccnc2)cc1OC`, `COc1ccc(CNS(=O)(=O)CCNC(=O)c2cccc(OC)c2)cc1` is lower in “hERG current change (%, negative = inhibition) at 10uM” value: 5.8% for the first, -78.1% for the second.

First: OC1(c2ccc(Br)cc2)CN(c2ccccc2)C2=[N+]1CCS2.[Br-] (stereo not drawn)
Second: OC1(c2cccs2)CN(c2ccc(Br)cc2)C2=[N+]1CCCS2.[Br-] (stereo not drawn)
The “hERG current change (%, negative = inhibition) at 10uM” value of the first is higher: -19.5% for the first, -72.1% for the second.

First: OC1(c2cccs2)CN(c2ccc(Cl)cc2)C2=[N+]1CCCS2.[Br-] (stereo not drawn)
Second: CCc1ccc(N2CC(O)(c3cccs3)[N+]3=C2SCCC3)cc1.[Br-] (stereo not drawn)
The “hERG current change (%, negative = inhibition) at 10uM” value of the first is lower: -73.6% for the first, -70% for the second.

Compared with `Cc1ccc(Oc2ccc(C(=O)NC3CCSC3=O)cn2)cc1` (stereo not drawn), `COc1ccc(C(=O)NCCCCc2ccccc2)cc1` is lower in “hERG current change (%, negative = inhibition) at 10uM” value: 12% for the first, -4.68% for the second.

Going from `CC(C)(CNc1ccc([N+](=O)[O-])cc1Cl)CNS(C)(=O)=O` to `COc1cccc(C(=O)NCCS(=O)(=O)NCc2ccc(Cl)cc2)c1`, the “hERG current change (%, negative = inhibition) at 10uM” value falls from -1.02% to -36.5%.

Compared with `Cc1cc(/C=N/n2cnnc2)c(C)n1-c1ccccc1`, `Cc1cccc(C(=O)NCCN2CCN(c3ccccc3)CC2)c1.Cl` is lower in “hERG current change (%, negative = inhibition) at 10uM” value: -4.02% for the first, -37.1% for the second.

Going from `O=C1NC(=O)N(c2ccccc2)C(=O)/C1=C\c1ccc2c3c(cccc13)CC2` to `O=C(NCCN1CCN(c2ccccc2)CC1)c1cccc(Br)c1`, the “hERG current change (%, negative = inhibition) at 10uM” value falls from -20.4% to -60.2%.

First: CCOC(=O)c1c(NC(=O)c2ccc(Cl)cc2)csc1C
Second: CCN(CC(=O)Nc1c(F)cccc1F)C(=O)C1CCCN(C(=O)c2ccc(Cl)cc2)C1 (stereo not drawn)
The “hERG current change (%, negative = inhibition) at 10uM” value of the first is higher: -0.689% for the first, -31.5% for the second.

First: O=C(NCCCN1CCN(CCCNC(=O)c2cccc(Cl)c2)CC1)c1cccc(Cl)c1
Second: COc1cccc(C(=O)NCCCN2CCN(CCCNC(=O)c3cccc(OC)c3)CC2)c1
The “hERG current change (%, negative = inhibition) at 10uM” value of the first is higher: -74.4% for the first, -85.4% for the second.

Compared with `COc1ccc(CNS(=O)(=O)CCNC(=O)c2ccccc2)cc1`, `O=C(NCCc1ccccc1)c1cccc(Br)c1` is higher in “hERG current change (%, negative = inhibition) at 10uM” value: -4.36% for the first, 2.53% for the second.

Going from `Cc1cc(C(=O)NCCCN2CCN(c3cc(Cl)ccc3C)CC2)n(-c2ccccc2)n1` to `Cc1cc(C(=O)NCCCN2CCOCC2)n(-c2ccccc2)n1`, the “hERG current change (%, negative = inhibition) at 10uM” value rises from -89.2% to 19.3%.

Compared with `CC(=O)Nc1ccccc1C(=O)C(=O)Nc1cccc(C(=O)NCc2ccc(C)cc2)c1`, `CC(=O)Nc1ccccc1C(=O)C(=O)Nc1cccc(C(=O)NCc2ccccc2)c1` is higher in “hERG current change (%, negative = inhibition) at 10uM” value: -58.3% for the first, -32.6% for the second.

Compared with `CCCCNC(=O)c1cccc(NC(=O)C(=O)c2ccccc2NC(C)=O)c1`, `COc1cccc(C(=O)NCCCNC(=O)c2cccc(OC)c2)c1` is higher in “hERG current change (%, negative = inhibition) at 10uM” value: -19.1% for the first, 1.43% for the second.

Going from `Cc1cc(C(=O)NCCCN2CCN(C3CCCCC3)CC2)n(-c2ccccc2)n1` to `Nc1ccccc1C(=O)NCCCN1CCN(c2cccc(Cl)c2)CC1`, the “hERG current change (%, negative = inhibition) at 10uM” value falls from 2.76% to -71.4%.

Going from `O=C(NCCCn1ccnc1)c1cccc(Cl)c1` to `Cl.O=C(NCCN1CCN(c2ccccc2)CC1)c1cccc(Cl)c1`, the “hERG current change (%, negative = inhibition) at 10uM” value falls from 0.459% to -54.2%.

Compared with `O=C(NCCCN1CCN(c2cccc(Cl)c2)CC1)c1cccc(N2CCCC2=O)c1`, `O=C(NCCCN1CCN(c2cccc(Cl)c2)CC1)c1ccc(N2CCCC2=O)cc1` is higher in “hERG current change (%, negative = inhibition) at 10uM” value: -38% for the first, -26.4% for the second.

Compared with `Oc1c(Cl)cc(Cl)cc1/C=N/c1nccs1`, `O=C(NCC1CC1)c1ccc(Oc2cc(Cl)cc(Cl)c2)o1` is lower in “hERG current change (%, negative = inhibition) at 10uM” value: -11.8% for the first, -33.7% for the second.

First: O=C(COC(=O)C1CCN(S(=O)(=O)c2cccc3cccnc23)CC1)c1ccc([N+](=O)[O-])cc1
Second: O=C(NCCCN1CCN(c2cccc(Cl)c2)CC1)c1nc(-c2ccncc2)no1
The “hERG current change (%, negative = inhibition) at 10uM” value of the first is higher: 13.1% for the first, -63.2% for the second.

First: O=C(NC(=O)c1ccccc1F)Nc1nc(-c2cccs2)cc(C(F)(F)F)n1
Second: COc1ccccc1CNS(=O)(=O)c1csc(C(N)=O)c1
The “hERG current change (%, negative = inhibition) at 10uM” value of the first is lower: 4.49% for the first, 20.1% for the second.

Compared with `COC(=O)CC1c2cc(OC)c(OC)cc2CC(=O)c2cc(OC)c(OC)cc21` (stereo not drawn), `COc1cc(OC)cc(C(=O)NCCCCNC(=O)c2cc(OC)cc(OC)c2)c1` is lower in “hERG current change (%, negative = inhibition) at 10uM” value: 6.73% for the first, 4.94% for the second.

First: Nn1c(COc2ccccc2)nnc1SCc1cc(=O)[nH]c2ccccc12
Second: CCCc1cc(=O)[nH]c(SCC(=O)NN(c2ccccc2)c2ccccc2)n1
The “hERG current change (%, negative = inhibition) at 10uM” value of the first is lower: -14.3% for the first, -1.04% for the second.

Compared with `CCCNC(=S)N1CCC(C(=O)c2ccc3c(c2)OCCO3)CC1`, `O=C(NCCN1CCOCC1)c1cccc(Br)c1` is higher in “hERG current change (%, negative = inhibition) at 10uM” value: -28.9% for the first, -3.21% for the second.

First: Nc1ccccc1C(=O)NCCCN1CCOCC1
Second: CCOc1ccc(C(=O)NCCN2CCCC2)cc1.Cl
The “hERG current change (%, negative = inhibition) at 10uM” value of the first is higher: 15.6% for the first, -40.6% for the second.

Going from `COc1cccc(C(=O)NCCN2CCN(c3ccc(Cl)cc3)CC2)c1` to `Cn1c(C(=O)NCCCN2CCN(c3cccc(Cl)c3)CC2)cc2c(=O)n(C)c3ccccc3c21`, the “hERG current change (%, negative = inhibition) at 10uM” value rises from -49.8% to 9.13%.

First: CCOc1c(Cl)cc(C(=O)NCCN2CCCCC2)cc1Cl
Second: COc1cc(C(=O)NCCN2CCCC2)cc(OC)c1OC.Cl
The “hERG current change (%, negative = inhibition) at 10uM” value of the first is lower: -58.6% for the first, 9.26% for the second.

Going from `COc1cc(OC)cc(C(=O)NCCCN2CCN(CCCNC(=O)c3cc(OC)cc(OC)c3)CC2)c1` to `COc1cc(OC)cc(C(=O)NCCCCc2ccccc2)c1`, the “hERG current change (%, negative = inhibition) at 10uM” value falls from -48.8% to -56%.

Compared with `Cc1ccccc1Nc1nc(N2CCOCC2)nc(N2CCOCC2)n1.Cl`, `Clc1cccc(N2CCN(Cc3nc(-c4ccccc4)no3)CC2)c1` is lower in “hERG current change (%, negative = inhibition) at 10uM” value: 14% for the first, -12% for the second.

First: CCOC(=O)c1cnc2c(cnn2C)c1NCCC(O)C(F)(F)F (stereo not drawn)
Second: O=C(NCCN1CCCCC1)c1ccc(Oc2cc(Cl)cc(Cl)c2)o1
The “hERG current change (%, negative = inhibition) at 10uM” value of the first is higher: 0.469% for the first, -54.8% for the second.

In the case of `O=C(c1ccc(Oc2cc(Cl)cc(Cl)c2)o1)N1CCCCC1`, the “hERG current change (%, negative = inhibition) at 10uM” value is reported as -7.03%.
